PubChem BioAssay (EPA / NIEHS)
Activity calls are given as the source filed them. How the source made its calls: active means hit-call score of the fitted dose curve at least 0.9, where 1 is the maximum; inactive means score below 0.9.

Assay: CCTE_Shafer_MEA_acute_per_network_burst_electrodes_number_mean: CCTE's Neural Acute Assay for Mean Number of Electrodes in a Network Burst, Shafer Lab (AID 2284021);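 further: curves fitted for decreases only so hits reduce electrodes per burst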
Experimental: CCTE_Shafer_MEA_acute assay is conducted using Axion Biosystems 48 well microelectrode array (MEA) plates and Maestro recording system. Each well of the MEA plate contains a grid of 16 microelectrodes embedded in the culture surface. Electrically active cells, such as neurons, can be cultured over the electrodes, and electrical activity in these cells can be recorded extracellularly. The spontaneous firing of neurons is captured from each electrode on a microsecond timescale providing both temporally and spatially precise data. […] The CCTE_Shafer_MEA_acute assay uses primary cultures of rat cortical neurons. As these cultures mature over time, neural networks develop functional activity and form cohesive networks in which electrical activity can be highly coordinated. Baseline 40-minute recordings are made on days post-plating 13 or 15, followed by a secondary 40-minute recording after chemical exposure.CCTE_Shafer_MEA_acute_per_network_burst_electrodes_number_mean is a component of the CCTE_Shafer_MEA_acute assay. It measures the average number of electrodes with activity during a network burst (a temporally-clustered group of action potential firing across multiple electrodes) in a recording in a microelectrode array (MEA) using Axion Biosystems Maestro 768 channel amplifier with the AxIS adaptive spike detector. The recordings before and after chemical treatment are used to calculate a percent change in the mean number of electrodes participating in network bursts in each well.Data from the assay component CCTE_Shafer_MEA_acute_per_network_burst_electrodes_number_mean was analyzed into 1 assay endpoint. This assay endpoint, CCTE_Shafer_MEA_acute_per_network_burst_electrodes_number_mean, was analyzed in the negative analysis fitting direction relative to DMSO as the negative control and baseline of activity. Using a type of functional reporter, gain or loss-of-signal activity can be used to understand electrical activity.
Spontaneous activity in the cortical cultures was recorded using an Axion Biosystems Maestro 768 channel amplifier and Axion Integrated Studios (AxIS) v1.8 (or later) software. The amplifier recorded from all channels simultaneously (gain = 1200 x; sampling rate = 12.5 kHz/channel): raw signals were filtered with a Butterworth band-pass filter (300-5000 Hz), which filters out slower local field potentials leaving only fast potentials, i.e., "spikes", arising from extracellular currents associated with action potentials (Pine 2006; Wheeler and Nam 2011). On-line spike detection of filtered signals was conducted with the AxIS adaptive spike detector, using a threshold of 8x the root mean squared (rms) noise on each channel. Any electrodes with rms noise levels greater than 5 uV were grounded (e.g., no data were recorded). Once grounded, an electrode was grounded for the duration of the experiment. All recordings were conducted at 37 C. Wells were deemed usable if on the day of the exposure >/= 10 electrodes were active (defined as >/= 5 spikes/min). On DIV 13 or 15, a minimum of three wells from one cortical culture preparation were treated with each compound (0.03-40 uM). Prior to recording baseline activity, each mwMEA plate was placed in the Maestro at 37 C and allowed to sit for 20 min while firing rates stabilized. Baseline activity (40 min) was recorded before the addition of each compound. An additional 40 min of spontaneous activity was recorded in the presence of each compound. Changes in network parameters relative to baseline were assessed following compound treatment.

| SMILES | outcome | AC50 |
| --- | --- | --- |
| COC(=O)Cc1ccccc1 | inactive | – |
| CC(=O)OC(c1ccccc1)C(Cl)(Cl)Cl (centres undefined) | inactive | – |
| CCOP(=S)(OCC)SCSP(=S)(OCC)OCC | – | 11.8 µM (active) |
| CCC(=O)C(CC(C)N(C)C)(c1ccccc1)c1ccccc1 (centres undefined) | inactive | – |
| CC(C)(c1ccccc1)c1ccc(O)c(C(C)(C)c2ccccc2)c1 | inactive | – |
| CCCCCCCCc1ccc(O)cc1 | inactive | – |
| CC(=O)[O][Hg][c]1ccccc1 | – | 0.561 µM (active) |
| CC(C)(OO)c1ccccc1 | inactive | – |
| O=C(O)C(F)(F)C(F)(F)C(F)(F)C(F)(F)C(F)(F)C(F)(F)C(F)(F)C(F)(F)C(F)(F)C(F)(F)F | inactive | – |
| O=C1C2(Cl)C3(Cl)C4(Cl)C(Cl)(Cl)C5(Cl)C3(Cl)C1(Cl)C5(Cl)C24Cl (centres undefined) | inactive | – |
| C=C(C)C(=O)[O][Sn]([CH2]CCC)([CH2]CCC)[CH2]CCC | – | 2.81 µM (active) |
| O=C(Nc1ccc2[nH]ccc2c1)c1cc2cc(F)ccc2n1Cc1cccc(F)c1 | inactive | – |
| ClC1(Cl)C2(Cl)C3(Cl)C4(Cl)C(Cl)(Cl)C5(Cl)C3(Cl)C1(Cl)C5(Cl)C24Cl (centres undefined) | inactive | – |
| O=C(O)C(Cl)(Cl)Cl | inactive | – |
| CCC(C)(C)c1ccc(O)c(C(C)(C)CC)c1 | – | 20 µM (active) |
| C[C@]12CCC(=O)C[C@@H]1CC[C@@H]1[C@@H]2CC[C@]2(C)[C@@H](O)CC[C@@H]12 | inactive | – |
| CCN1CCC2(CC1)COc1cc3c(cc12)N(C(=O)c1ccc(-c2ccc(-c4nnc(C)o4)cc2C)cc1)CC3 | inactive | – |
| CC(C)(C)c1cc(O)ccc1O | inactive | – |
| CC(C)(C)CC(C)(C)c1ccc(O)cc1 | inactive | – |
